Source: PubChem BioAssay
Most compounds without a hit are left out; they make up all but 11% or so of the library.
NS1 function inh = influenza NS1 inhibition | Potency, µM (top dose mostly 46.1 µM), for inactives: at the top dose activity, positive = more growth | 270,000 tested, 0.4% active | AID 2326; calls by dose curve; note: actives are rising curves; nearly all actives have a fitted effect of over 50% in size
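Growth recovery, yeast-based: influenza A NS1 expressed in S. cerevisiae causes slow growth, and suppressors are detected by OD600. The parent strain without NS1 is used as positive control.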
Pf growth 96h = P. falciparum growth inhibition at 96 hour, primary screen for plastid delayed-death inhibitors; P. falciparum luciferase reporter growth, 96 h; Potency, µM (highest dose often 28.7 µM), without a hit: at the top dose activity change, negative = inhibition, usual class: inhibitors; 320,000 tested, 6.9% active; note: % is set by controls: 0 for no effect and ±100 for the full control effect
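P. falciparum expressing integrated firefly luciferase, in erythrocytes at 2% hematocrit, 0.05% parasitemia, incubated with compounds 96 h at 37 C, 5% CO2. Growth inhibition read as loss of luminescence; two-generation exposure targets delayed-death apicoplast inhibitors.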
Pf growth 48h = P. falciparum growth inhibition at 48 hours (one generation) | 310,000 tested, 5.9% active | P. falciparum luciferase growth in erythrocytes, 48 h | Potency, µM (titrated, usually from 28.7 µM), without a hit: top-dose activity change, negative = inhibition, hits mostly inhibitors; note: % is set by controls: 0 for no effect and ±100 for the full control effect
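Luminescence readout; reporter = integrated firefly luciferase in P. falciparum. RBC culture at 2% hematocrit, 0.1% parasitemia final, 37 C/5% CO2; decreased signal taken as growth inhibition.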
AMA1 RON2 block = AMA1-RON2 (P. falciparum) interaction inhibition; AlphaScreen AMA1-biotinylated RON2 peptide binding; 360,000 tested, 0.2% active; Potency, µM (top dose mostly 58.2 µM), without a hit: top-dose activity change, negative = inhibition, most hits filed as inhibitors; AID 720542;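 note: 0% = vehicle wells and -100% = peptide control; nearly all actives have a fitted effect of over 45% in size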
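AMA1 (3D7) with his tag at 25 nM final met compounds first, then biotinylated RON2 peptide at 25 nM; detection used donor plus acceptor beads, 10 µg/mL apiece, read by AlphaScreen after 30 min at room temperature.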
Sm TGR inh = blocks Schistosoma mansoni thioredoxin glutathione reductase; Q962Y6; purified TGR, DTNB reduction, TNB absorbance 405 nm; Potency, µM (titrated, usually from 114 µM), inactives show at the top dose activity change, negative = inhibition, actives largely listed as inhibitors; 360,000 tested, 3% active; AID 485364; note: % is set by controls: 0 for no effect and ±100 for the full control effect; nearly all actives have a fitted effect of over 60% in size
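First, TGR (20 nM dispensed) and NADPH were mixed with compound. Second, a 15 min room-temperature incubation followed. Third, further NADPH and then DTNB were added to start the reaction. Finally, TNB absorbance was monitored kinetically.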
* hit, by the source's call; ? = inconclusive; / = not tested or not shown; [ ] = dose if it differs, or a comment. Unless noted, calls come from the whole dose curve; as a rule, active = well fitted curve in the direction sought with a large enough effect; inconclusive = small, poorly fitted or top-dose-only effect, or another doubt; inactive = no such curve, though single readings can be large; an effect the other way counts as inactive or inconclusive. Potency is the fitted concentration of half-maximal effect.

SMILES	NS1 function inh	Pf growth 96h	Pf growth 48h	AMA1 RON2 block	Sm TGR inh
Cc1ccc(C2C(C(=O)c3sc(C)nc3C)=C(O)C(=O)N2CCN2CCOCC2)o1 (stereo not given)	-11%	30%	2%	2%	40µM*
O=C(O)c1ccc(Cn2cnc3c(=O)[nH]cnc32)cc1	/	/	/	15%	/
Cc1ccc(C(c2c(O)cc(C)n(Cc3ccco3)c2=O)N2CCC(C)CC2)cc1 (stereo not given)	/	/	/	/	10µM*
COc1ccc(NC(=O)N(CCCN(C)C)Cc2cc3cc(OC)ccc3[nH]c2=O)cc1	5%	22%	?	17%	-1%
CCc1cc(-c2[nH]ncc2-c2ccc3c(c2)OCO3)c(O)cc1O	-56%	?	?	10%	6%
C=CCN(Cc1ccc(Br)s1)C(=O)c1ccc(OCc2c(C)noc2C)cc1	/	/	/	0%	/
O=C(N/C(=C/c1ccccc1)C(=O)N1CCCCC1)c1ccco1	-1%	32%	22%	0%	2%
CCOC(=O)c1c(C)[nH]c(C)c1C(=O)CSc1nc2ccccc2c(=O)n1-c1ccc(CC)cc1	4%	9.3µM*	?	13%[2.32 µM]	2%
O=C(Nc1ccc(S(=O)(=O)Nc2ccccc2)cc1)C1COc2ccccc2O1 (stereo not given)	-11%	0.47µM*	?	-10%	7%
CC(=O)c1ccc(Nc2cc(C)nc3c(C)cccc23)cc1	-13%	49%	?	-9%	10%
CC(=O)N1CCOc2ccc(S(=O)(=O)NCc3ccc(F)cc3)cc21	-10%	21%	18%	3%	4%
Cc1ccc(-c2nc3c(c(SCc4ccc(Br)cc4)n2)Cc2c(CO)cnc(C)c2O3)cc1	/	/	/	/	-11%
N#CC(C#N)=C1C(=O)N(CCN2CCCCC2)c2ccccc21	1%	0%	-2%	-11%	-15%
CCC(C)(C)c1ccc(OCCCC[n+]2cccc(C)c2C)c(C(C)(C)CC)c1	-61%	0.37µM*	0.83µM*	-7%	17%
Cc1ccc(C(c2sc3ncnn3c2O)N2CCC(C)CC2)cc1 (stereo not given)	?	5.9µM*	?	11%	-18%
COc1ccc(OC)c(/C=C2\S/C(=N/NC(=O)c3ccc4ccccc4c3)NC2=O)c1	8%	6.6µM*	7%	95%	-2%
COC(=O)C1=CN(Cc2ccccc2)C=C(C(=O)OC)C1c1ccc(OC)c(OC)c1	23%	0%	?	-2%	4%
CC(=O)c1cccc(NC(=O)c2ccc([N+](=O)[O-])o2)c1	/	/	/	7%	/
Cc1ccc(CCN2CC(C(=O)NCCCN3CCC(C)CC3)CC2=O)cc1 (stereo not given)	-2%	?	?	1%	5%
O=C(CCCN1CCC(O)(c2ccc(Cl)cc2)CC1)c1ccc(F)cc1	-29%	6.6µM*	7.4µM*	2%	-12%
Cc1csc(NC(=O)NCC2CCCC(CNC(=O)Nc3nc(C)cs3)C2)n1 (stereo not given)	8%	?	12µM*	-16%	-14%
Cc1cc(C)c(NC(=O)CCS(=O)(=O)c2cc3c(cc2Cl)NC(=O)CO3)c(C)c1	/	/	/	/	2%
Cc1ccc(NC(=O)CCN2CCC(C)CC2)cc1	-2%	13µM*	34%	8%	-23%
CCc1ccc(-c2nc(CS(=O)CC(=O)NCCc3ccc(Cl)cc3)c(C)o2)cc1 (stereo not given)	/	/	/	/	32µM*
O=C(Cc1cccs1)NCCS(=O)(=O)N1CCN(c2cccc(Cl)c2)CC1	/	-2%	?	3%	1%
SMILES	NS1 function inh	Pf growth 96h	Pf growth 48h	AMA1 RON2 block	Sm TGR inh
COc1cccc(CNc2ncnc3cc(Cl)ccc23)c1	-7%	-2%	?	12%	/
COc1ccc(C(C#N)=C2C=CC(=NO)C(C)=C2Cl)cc1	/	/	/	3.2µM*	/
NC(=O)c1ccc(NC(=S)NCc2ccco2)cc1	/	12µM*	21%	-5%	-27%
CC1=NN(C(=O)CSCc2ccccc2)C(O)(c2ccc(Cl)cc2)C1 (stereo not given)	-2%	12µM*	-28%	66%	-5%
CC(=O)N1c2ccc(S(=O)(=O)NCC3CCC(C(=O)NC4CCC(C)CC4)CC3)cc2CC1C (stereo not given)	-8%	?	13µM*	8%	-9%
O=C(NCc1ccc(Cl)c(Cl)c1)c1ccco1	-13%	67%	-10%	0%	0%
CN(C)S(=O)(=O)c1ccc(C(=O)OCC2CC2(Cl)Cl)cc1 (stereo not given)	9%	58%	?	-7%	-8%
CCOc1ccc(C(=O)Nc2cnn(Cc3ccc(Cl)c(Cl)c3)c2)cc1	-3%	?	-3%	3%	-18%
CCOC(=O)/C(C#N)=C\N(C)C	6%	10%	8%	15%	-17%
COC(=O)C[C@H]1N(S(=O)(=O)c2ccc(C)cc2)C(C(C)C)CC1(C(=O)OC)C(=O)OC (stereo not given in full)	/	/	/	-7%	/
CCC(CC)c1nnc(NC(=O)C2CC(=O)N(C3CCCC3)C2)s1 (stereo not given)	-7%	0%	-7%	1%	-11%
CC(C)OC(=O)c1cc(-c2ccc(C=O)o2)ccc1Cl	-18%	15µM*	31%	7%[11.6 µM]	?
COc1ccc(CN2CCCC(CNC(=O)c3ccc(F)cc3)C2)c(F)c1 (stereo not given)	-2%	1.9µM*	-25%	7%	4%[57.1 µM]
Cc1cc(C)n(C(=O)c2ccc(Cl)c(F)c2F)n1	0%	9.3µM*	1%	-2%	/
O=C(Cc1ccc2c(c1)OCCO2)c1c(O)cc(O)cc1O	13%	-1%	40%	-2%	0%
Cc1ccc(C)c(C(=O)COC(=O)C(C)N2C(=O)C3C4CCC(C4)C3C2=O)c1 (stereo not given)	-6%	?	-1%	-1%	22µM*
Cc1noc(C)c1CSCC(=O)N(C)CC(=O)Nc1cccc(F)c1	7%	15%	-3%	53%	-25%
N/C(Cc1ccccc1)=N\OC(=O)c1cccc2ccccc12	-55%	4.7µM*	3.3µM*	72%	1%
CCc1c(C)nc2cc(-c3ccc(OC)c(OC)c3)nn2c1N1CCC(C)CC1	3%	44%	7.4µM*	-4%	10%
COc1ccc(S(=O)(=O)N2CCOCC2)cc1NC(=O)Cc1cccs1	/	?	?	3%	-10%
O=C(Cn1nc(-c2ccccc2)ccc1=O)N1CCCCC1	-1%	3%	-8%	-3%	15%
Cc1cccc(NC(=O)c2ccccc2NC(=O)C2CCCCC2)c1C	?	88%	5%	-5%	13µM*
CCCCN(CC)CCNC(=O)CN1C(=O)COc2ccc(S(=O)(=O)N3CCOCC3)cc21	/	/	/	/	-3%
CCCc1nnc(NC(=O)c2nc(S(=O)(=O)Cc3ccc(C)cc3)ncc2Cl)s1	10%	?	11%	36%	25µM*
O=S(=O)(NC1C2CC3CC(C2)CC1C3)c1ccc(F)cc1 (stereo not given)	/	?	-13%	5%	-3%
CCN(CC)S(=O)(=O)c1cccc(-c2cn3cccnc3n2)c1	2%	15µM*	4.1µM*	-5%	-8%
Cc1cccc(OCC(=O)Nc2ccccc2N2CCCCC2)c1C	/	1.9µM*	12µM*	-16%	13%
Cc1ccc(S(=O)(=O)c2nc(-c3ccccc3)oc2N2CCCCCC2)cc1	/	/	/	/	-21%
